Experimental data taken from PMC5540273 (PLoS ONE, 2017).

Test system: WNK3
Details: concentration: 1 μM, replicates: in singlicate; n = 1
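Also: KINOMEscan kinase panel screen.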

| Compound | %Inh [%] |
| --- | --- |
| O=C(NCCNc1ccnc(Nc2ccc(F)cc2)n1)Nc1ccc2c(c1)OCO2 [GSK1379882] | 30 |
| O=C(NCc1cccs1)c1cc(C(=O)c2c(Cl)cccc2Cl)c[nH]1 [GW823670] | 0 |
| Cc1ccc(-c2ccc3c(ccc4sc5c(c43)NC[C@@H](C)N=C5N(C)C)n2)cn1 | 0 |
| Cc1cc(Nc2nc(-c3cccc(C)n3)nc3ccccc23)ccn1 [GW872411] | 0 |
| Nc1nc(-c2ccccc2F)c(-c2ccnc3ccccc23)s1 [GW560459] | 35 |
| COc1ccc(-c2cc3c(C)nc(N)nc3n([C@H]3CC[C@H](O)CC3)c2=O)cn1 | 0 |
| OCCCNc1nccc(-c2c(-c3cccc(C(F)(F)F)c3)nn3cc(C(F)(F)F)ccc23)n1 [GW630813] | 33 |
| CN(C)c1cc(-c2ccc3c(N)n[nH]c3c2)nc(N)n1 [GSK2219329] | 15 |
| Cl.c1ccc(Cn2cnc3cc(Nc4ncnc5ccccc45)ccc32)cc1 [GW272142] | 35 |
| Cc1cccc(-c2cc(-c3c[nH]nc3-c3ccccn3)ccn2)c1 [GW679395] | 36 |
| CCC(=O)c1c(-c2ccccc2)c2cc(Cl)ccc2c(=O)n1Cc1cc(S(C)(=O)=O)n(CCC(C)(C)O)n1 | 0 |
| Cc1nnc(-c2ccc(C)c(-c3ccc(C(=O)O)cc3)c2)o1 [GW608005] | 15 |
| COc1cc2nccc(Nc3ccc(OCc4ccc(NC(C)=O)cc4)cc3)c2cc1OC.Cl [GW440135] | 39 |
